From ChEMBL document CHEMBL4513216, “Probing the Open Global Health Chemical Diversity Library for Multistage-Active Starting Points for Next-Generation Antimalarials” (ACS Infect Dis, 2020)
The whole screen tested about 69,000 compounds, of which about 8,600 (12%) showed an effect of 50% or more. This excerpt belongs to a sample that is enriched for strong results.

What follows are compounds tested on Plasmodium berghei (assay: Screen against P. berghei liver stage (PbLuc), transformed with Luciferase, at 10uM). Conditions: tested at 10 uM.
Type: functional, HepG2

Row | Compound | INHIBITION [%]
1 | Cn1cnc2c1CCN(Cc1csc(Cc3ccccc3)n1)C2 | -3.7
2 | CCn1cc(CN2CCCN(C(=O)c3sccc3OC)CC2)cn1 | -34
3 | O=C1CCC(C(=O)Nc2ccc(=O)n(Cc3ccc(Cl)c(Cl)c3)c2)N1 (stereo not drawn) | -20.5
4 | Cc1cnc(N2CCOC3(CCCN(c4ncccn4)C3)C2)nc1 (stereo not drawn) | 0.804
5 | CNc1cc2c(nn1)CCN(C(=O)c1ccoc1)C2 | 51.3
6 | CC(Cc1ccco1)NC(=O)Nc1ccc(N2CCCC2)nc1 (stereo not drawn) | 21.425
7 | Cc1csc(Nc2cc(C3CCCCN3C)nc(C)n2)n1 (stereo not drawn) | 16.5
8 | Cc1cc(C)n(CC2CCCN2C(=O)c2cccc3c2OCCO3)n1 (stereo not drawn) | 10.85
9 | CC(C)c1nnsc1CN1CCc2[nH]nc(-c3ccc(Cl)cc3)c2C1 | 50.1
10 | COCC(=O)NCc1cc(=O)n2c(n1)CN(CC1CCOC1)CCC2 (stereo not drawn) | 37.5
11 | CN1CCN(C(=O)[C@H]2CC[C@@H]3[C@@H](CCN3Cc3ccsc3)O2)CC1 | 52
12 | CC(C)C(C)(C#N)NC(=O)CN1CCCN(Cc2ccccc2F)CC1 (stereo not drawn) | 82.4
13 | CCNc1cc2c(nn1)CCN(C(=O)c1ccnc(-n3ccnc3)c1)C2 | 54.15
14 | COc1ccc(-n2nc(C)c(C(C)=O)c2C)cc1C(N)=O | -17.5
15 | CCNC(=O)c1ccc2c(c1)nc1n2CCN(C(C)C)C1 | -17.2
16 | Cn1ccnc1CN(CCCO)CC(F)(F)F | 54.8
17 | Cc1noc([C@@]23CCO[C@@H]2CCN(C(=O)c2ccsc2)C3)n1 | -15.3
18 | COC1CCN(c2ccc(F)cc2CN(C)C(=O)c2cc[nH]n2)CC1 | -74.8
19 | COCCC1(CO)CCCN(C(=O)c2cc(Cl)ccc2F)C1 (stereo not drawn) | -2.43
20 | O=C(CSc1ccncc1)N1C[C@@H]2CC[C@H]1CN(Cc1cccnc1)C2 | 9.54
21 | Cc1csc(Nc2cc(C3CN(c4ccncn4)C3)nc(C)n2)n1 | 68.4
22 | COc1cccc(CC(=O)N2CCC(Cc3nnc(SC)n3C)CC2)c1 | 31.3
23 | Cc1cnn(CC2CCN(c3cc(C(C)C)nc4ccnn34)CC2)c1 | 21.2
24 | COc1ccc(CCNC(=O)C2CCC(Cn3cnnn3)CC2)cc1 (stereo not drawn) | 22.9
25 | CC(C)Oc1ncccc1CNC(=O)N1CCC(C(N)=O)C1 (stereo not drawn) | 40.3
26 | CCC(O)CN1CCN(C(=O)c2cccc(CC#N)c2)CC1 (stereo not drawn) | -12.2
27 | Cc1cc(C(=O)N2CCc3nnc(N)cc3C2)c(C)n1-c1ccccc1 | 89.3

Row | Compound | INHIBITION [%]
28 | CC(NC(=O)c1ccc(=O)n(C)c1)c1ccc(OCC2CC2)c(F)c1 (stereo not drawn) | 40.97
29 | COCCCN1CC2(CCN(Cc3cc(C(C)C)no3)CC2)CC1=O | 41.2
30 | O=C(NCC(O)c1ccc(F)c(F)c1)c1cccnc1O (stereo not drawn) | 36.8
31 | Cc1cccnc1CN1CC[C@H](Oc2cccc(F)c2)[C@@](C)(O)C1 | 75.3
32 | O=C(NC1CC1)[C@@H]1C[C@@H]2CCN(Cc3ccoc3)C[C@@H]2O1 | 49.4
33 | CC(=O)c1ccn(CC(=O)Nc2nn(CC3CC3)c3ccccc23)n1 | 71.9
34 | O=C(NCCn1cccc1)C1CCC(=O)N(C2CCCC2)C1 (stereo not drawn) | 41.2
35 | CC(C)c1nc2c(n1C)CCN(CCCOc1ccc(C#N)cc1)C2 | -2.53
36 | Cn1ccnc1C1(O)CCN(C(=O)CCc2ccccc2)CC1 | 27.465
37 | Cc1cc(C)n(CC2CCCN2C(=O)c2cccn3ccnc23)n1 (stereo not drawn) | 15.32
38 | Cc1ccc(CN2CC[C@@H](O)[C@@H]2Cc2ccccc2)o1 | 42.3
39 | CCc1ccc(CN(C)Cc2nc(COc3ccccc3)no2)nc1 | 29.6
40 | CN(C)C(=O)N1CC2(CCOCC2)c2cc(NC(=O)CCO)ccc21 | 45.2
41 | CNC(=O)C1(c2cnccn2)CCCN1C(=O)c1ccccn1 (stereo not drawn) | 42.4
42 | Cc1n[nH]c(C)c1Sc1ccccc1NC(=O)N1CCOCC1 | 30.3
43 | Cc1cc(C)n(CC2CCCCN2CC(=O)Nc2nnc(C)s2)n1 (stereo not drawn) | -16.5
44 | CC(C)CNC(=O)CN1C=Nc2ccccc2S1(=O)=O | 56.1
45 | c1cc(-c2cncc(C3CCNCC3)n2)n[nH]1 | 35
46 | COCCN1CCCC(c2cncc(Oc3ccccc3OC)n2)C1 (stereo not drawn) | -5.71
47 | Cc1nc(CN2CCN(Cc3nccn3C)CC2)no1 | 33.7
48 | CC(c1cccc(-c2ncccc2C#N)c1)N(C)C (stereo not drawn) | 19.3
49 | COc1ncccc1C(=O)N1CC[C@H]2C[C@@H](c3ccncn3)O[C@@H]2C1 | -42.8
50 | Cc1cc(=O)n(CCNS(=O)(=O)c2ccc(F)c(Cl)c2)cn1 | 29.7
51 | CCc1ncc2c(n1)CN(Cc1nc(-c3ccoc3)no1)CC2 | 27.8
52 | Cc1nn(-c2ccccc2)c(C)c1-c1ccnc(N2CCCNCC2)n1 | 85.8
53 | COc1cc(C)c(C(C)Nc2ncc(C(N)=O)cc2Cl)cc1OC (stereo not drawn) | -37.7
